Assay [1] concerns the target Serine/threonine-protein kinase pim-2 (Homo sapiens) (UniProt Q9P1W9). The following applies: at 1 µM.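 Further: each value is a mean of the inhibition measurements against the kinase.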
The target in assay [2] is Serine/threonine-protein kinase pim-3 (Homo sapiens) (UniProt Q86V86). The following applies: at 0.1 µM.
Assay [3] shares this target. The following applies: at 1 µM.
Assay [4] addresses T1, MAP kinase-activated protein kinase 5 (Homo sapiens) (UniProt Q8IW41).
T1 sequence (whole entry): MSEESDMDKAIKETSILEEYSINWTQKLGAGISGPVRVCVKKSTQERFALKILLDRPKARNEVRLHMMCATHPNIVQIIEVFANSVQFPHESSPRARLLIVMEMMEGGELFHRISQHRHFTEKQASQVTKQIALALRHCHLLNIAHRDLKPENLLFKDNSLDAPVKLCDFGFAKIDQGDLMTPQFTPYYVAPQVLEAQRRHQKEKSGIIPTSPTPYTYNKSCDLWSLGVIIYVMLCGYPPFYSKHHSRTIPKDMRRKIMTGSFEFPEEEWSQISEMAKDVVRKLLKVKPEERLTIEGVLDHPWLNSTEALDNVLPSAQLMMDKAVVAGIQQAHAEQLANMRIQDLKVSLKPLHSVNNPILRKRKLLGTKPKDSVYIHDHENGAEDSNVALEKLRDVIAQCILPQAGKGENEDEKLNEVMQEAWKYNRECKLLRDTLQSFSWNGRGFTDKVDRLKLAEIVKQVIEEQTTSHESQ
The following applies: at 0.1 µM.

The target in assay [5] is T1, MAP kinase-activated protein kinase 5 (Homo sapiens). The following applies: at 1 µM.
Assay [6] deals with Serine/threonine-protein kinase SIK1 (Homo sapiens) (UniProt P57059). The following applies: at 0.1 µM.
Chain of Serine/threonine-protein kinase SIK1 (Homo sapiens) (P57059 whole entry): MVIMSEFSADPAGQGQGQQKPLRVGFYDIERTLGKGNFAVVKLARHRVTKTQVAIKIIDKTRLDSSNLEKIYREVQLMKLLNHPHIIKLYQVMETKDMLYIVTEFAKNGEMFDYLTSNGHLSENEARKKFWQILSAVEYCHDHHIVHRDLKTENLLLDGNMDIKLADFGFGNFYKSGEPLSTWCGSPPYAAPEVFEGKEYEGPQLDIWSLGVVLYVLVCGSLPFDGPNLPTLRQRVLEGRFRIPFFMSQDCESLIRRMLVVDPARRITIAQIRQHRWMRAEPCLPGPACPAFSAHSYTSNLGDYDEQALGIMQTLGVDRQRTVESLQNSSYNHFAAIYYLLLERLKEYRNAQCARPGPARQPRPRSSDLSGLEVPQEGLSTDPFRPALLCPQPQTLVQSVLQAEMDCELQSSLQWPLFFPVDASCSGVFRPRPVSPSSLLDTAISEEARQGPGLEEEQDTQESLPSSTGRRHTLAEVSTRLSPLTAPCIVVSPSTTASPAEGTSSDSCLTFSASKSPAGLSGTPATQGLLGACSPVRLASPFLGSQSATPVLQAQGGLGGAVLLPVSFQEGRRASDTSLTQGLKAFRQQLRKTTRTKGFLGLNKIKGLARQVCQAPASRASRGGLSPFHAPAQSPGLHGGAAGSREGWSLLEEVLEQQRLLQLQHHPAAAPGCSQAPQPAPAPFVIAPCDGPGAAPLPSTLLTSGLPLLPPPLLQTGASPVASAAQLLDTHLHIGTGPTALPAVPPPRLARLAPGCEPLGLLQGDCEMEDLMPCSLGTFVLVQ
The target is the same in assay [7]. The following applies: at 1 µM.
Assay [8] has as its target Serine/threonine-protein kinase SIK2 (Homo sapiens) (UniProt Q9H0K1). The following applies: at 0.1 µM.
Assay [9] has the same target. The following applies: at 1 µM.
Assay [10] addresses T2, Serine/threonine-protein kinase TBK1 (Homo sapiens) (UniProt Q9UHD2).
T2 sequence (whole entry): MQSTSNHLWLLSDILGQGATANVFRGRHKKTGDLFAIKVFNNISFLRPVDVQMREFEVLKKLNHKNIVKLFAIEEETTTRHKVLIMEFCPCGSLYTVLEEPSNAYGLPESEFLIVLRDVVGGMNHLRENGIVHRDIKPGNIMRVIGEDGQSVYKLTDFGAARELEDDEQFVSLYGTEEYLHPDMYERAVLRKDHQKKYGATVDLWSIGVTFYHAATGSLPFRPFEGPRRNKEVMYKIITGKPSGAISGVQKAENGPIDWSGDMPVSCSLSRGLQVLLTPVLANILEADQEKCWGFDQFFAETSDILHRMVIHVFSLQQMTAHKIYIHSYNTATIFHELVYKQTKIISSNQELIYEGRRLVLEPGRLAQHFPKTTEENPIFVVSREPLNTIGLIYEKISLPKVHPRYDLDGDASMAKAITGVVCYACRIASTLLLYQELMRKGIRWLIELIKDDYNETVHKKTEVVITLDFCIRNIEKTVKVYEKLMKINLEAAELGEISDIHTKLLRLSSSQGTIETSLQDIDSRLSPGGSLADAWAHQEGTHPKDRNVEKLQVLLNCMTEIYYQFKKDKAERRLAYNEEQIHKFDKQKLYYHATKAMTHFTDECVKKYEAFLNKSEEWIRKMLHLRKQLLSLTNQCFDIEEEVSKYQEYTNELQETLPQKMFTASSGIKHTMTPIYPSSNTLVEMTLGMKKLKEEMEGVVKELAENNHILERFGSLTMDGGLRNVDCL
The following applies: at 0.1 µM.

The target in assay [11] is T2, Serine/threonine-protein kinase TBK1 (Homo sapiens). The following applies: at 1 µM.
Assay [12] concerns the target T3, Testis-specific serine/threonine-protein kinase 1 (Homo sapiens) (UniProt Q9BXA7).
T3 sequence (whole entry): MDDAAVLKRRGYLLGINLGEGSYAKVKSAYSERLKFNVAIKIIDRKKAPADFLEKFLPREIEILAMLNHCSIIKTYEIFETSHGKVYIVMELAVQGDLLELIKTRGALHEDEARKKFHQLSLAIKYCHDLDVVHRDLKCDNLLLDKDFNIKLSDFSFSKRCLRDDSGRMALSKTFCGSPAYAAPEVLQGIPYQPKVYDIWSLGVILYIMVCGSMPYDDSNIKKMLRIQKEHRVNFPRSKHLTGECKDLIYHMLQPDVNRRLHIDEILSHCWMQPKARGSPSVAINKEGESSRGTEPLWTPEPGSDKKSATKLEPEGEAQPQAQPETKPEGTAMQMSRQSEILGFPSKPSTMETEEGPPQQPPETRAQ
The following applies: at 0.1 µM.

Assay [13] addresses T3, Testis-specific serine/threonine-protein kinase 1 (Homo sapiens). The following applies: at 1 µM.
For assay [14], the target named is T4, Testis-specific serine/threonine-protein kinase 2 (Homo sapiens) (UniProt Q96PF2).
T4 sequence (whole entry): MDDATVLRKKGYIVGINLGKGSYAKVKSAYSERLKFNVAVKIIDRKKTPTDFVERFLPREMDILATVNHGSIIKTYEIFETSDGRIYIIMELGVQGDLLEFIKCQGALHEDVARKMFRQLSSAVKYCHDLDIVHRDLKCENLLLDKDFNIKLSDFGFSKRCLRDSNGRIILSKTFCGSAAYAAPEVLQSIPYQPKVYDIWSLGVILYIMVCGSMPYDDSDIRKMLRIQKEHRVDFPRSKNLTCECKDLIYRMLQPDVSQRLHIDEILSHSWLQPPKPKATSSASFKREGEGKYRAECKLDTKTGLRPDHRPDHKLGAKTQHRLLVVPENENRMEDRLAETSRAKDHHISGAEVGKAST
The following applies: at 0.1 µM.

Assay [15] concerns the target T4, Testis-specific serine/threonine-protein kinase 2 (Homo sapiens). The following applies: at 1 µM.
For assay [16], the target named is Casein kinase I isoform alpha (Homo sapiens) (UniProt P48729). The following applies: at 0.1 µM.
Chain of Casein kinase I isoform alpha (Homo sapiens) (P48729 2-337 limits assumed): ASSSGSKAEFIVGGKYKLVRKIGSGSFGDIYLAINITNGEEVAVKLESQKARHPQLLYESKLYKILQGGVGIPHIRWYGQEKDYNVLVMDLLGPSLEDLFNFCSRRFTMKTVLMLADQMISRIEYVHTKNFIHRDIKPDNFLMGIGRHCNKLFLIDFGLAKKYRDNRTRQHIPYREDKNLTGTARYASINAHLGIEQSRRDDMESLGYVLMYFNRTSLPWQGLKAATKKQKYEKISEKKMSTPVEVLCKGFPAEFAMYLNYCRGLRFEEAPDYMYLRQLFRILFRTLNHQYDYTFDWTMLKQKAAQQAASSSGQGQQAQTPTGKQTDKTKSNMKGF
For assay [17] the target is unchanged. The following applies: at 1 µM.
In assay [18] the target is Casein kinase I isoform gamma-1 (Homo sapiens) (UniProt Q9HCP0). The following applies: at 0.1 µM.
Chain of Casein kinase I isoform gamma-1 (Homo sapiens) (Q9HCP0 whole entry, looked up, canonical isoform): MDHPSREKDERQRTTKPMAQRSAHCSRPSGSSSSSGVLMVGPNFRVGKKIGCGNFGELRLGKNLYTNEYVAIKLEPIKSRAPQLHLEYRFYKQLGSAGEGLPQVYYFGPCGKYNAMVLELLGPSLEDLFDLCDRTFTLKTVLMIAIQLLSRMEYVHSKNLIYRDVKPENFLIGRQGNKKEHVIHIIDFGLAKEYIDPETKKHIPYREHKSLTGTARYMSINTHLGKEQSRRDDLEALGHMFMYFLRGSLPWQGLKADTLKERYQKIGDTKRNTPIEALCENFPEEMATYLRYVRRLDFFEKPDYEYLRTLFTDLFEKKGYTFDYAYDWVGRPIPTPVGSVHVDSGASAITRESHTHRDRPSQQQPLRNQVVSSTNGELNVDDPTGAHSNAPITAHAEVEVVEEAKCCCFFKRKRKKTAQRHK
For assay [19] the target is unchanged. The following applies: at 1 µM.
Assay [20] concerns the target Casein kinase I isoform gamma-2 (Homo sapiens) (UniProt P78368). The following applies: at 0.1 µM.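 Further: values are mean inhibition figures reported as part of the GSK PKIS dataset.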

Each structure is given as a SMILES string.

Chain of Casein kinase I isoform gamma-2 (Homo sapiens) (P78368 whole entry, looked up, canonical isoform): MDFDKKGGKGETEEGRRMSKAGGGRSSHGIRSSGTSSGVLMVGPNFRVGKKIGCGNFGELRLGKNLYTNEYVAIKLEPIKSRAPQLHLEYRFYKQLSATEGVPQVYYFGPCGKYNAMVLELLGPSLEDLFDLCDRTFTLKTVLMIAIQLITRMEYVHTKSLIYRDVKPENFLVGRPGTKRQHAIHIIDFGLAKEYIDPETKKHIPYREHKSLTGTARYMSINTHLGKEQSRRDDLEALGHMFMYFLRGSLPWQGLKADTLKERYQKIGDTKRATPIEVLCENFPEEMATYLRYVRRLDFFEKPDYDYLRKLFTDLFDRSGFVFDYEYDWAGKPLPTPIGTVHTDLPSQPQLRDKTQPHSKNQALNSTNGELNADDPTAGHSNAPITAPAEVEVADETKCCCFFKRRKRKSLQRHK
Chain of Serine/threonine-protein kinase pim-2 (Homo sapiens) (Q9P1W9 whole entry, looked up): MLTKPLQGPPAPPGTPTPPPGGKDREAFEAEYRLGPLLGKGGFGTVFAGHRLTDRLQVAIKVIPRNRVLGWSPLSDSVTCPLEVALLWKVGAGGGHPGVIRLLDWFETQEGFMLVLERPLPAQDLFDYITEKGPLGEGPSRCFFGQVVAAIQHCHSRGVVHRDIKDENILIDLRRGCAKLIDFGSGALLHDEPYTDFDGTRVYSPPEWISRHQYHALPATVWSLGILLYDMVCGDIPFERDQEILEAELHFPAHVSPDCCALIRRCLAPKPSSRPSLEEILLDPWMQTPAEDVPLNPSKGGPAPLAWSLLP
Chain of Serine/threonine-protein kinase SIK2 (Homo sapiens) (Q9H0K1 whole entry, looked up): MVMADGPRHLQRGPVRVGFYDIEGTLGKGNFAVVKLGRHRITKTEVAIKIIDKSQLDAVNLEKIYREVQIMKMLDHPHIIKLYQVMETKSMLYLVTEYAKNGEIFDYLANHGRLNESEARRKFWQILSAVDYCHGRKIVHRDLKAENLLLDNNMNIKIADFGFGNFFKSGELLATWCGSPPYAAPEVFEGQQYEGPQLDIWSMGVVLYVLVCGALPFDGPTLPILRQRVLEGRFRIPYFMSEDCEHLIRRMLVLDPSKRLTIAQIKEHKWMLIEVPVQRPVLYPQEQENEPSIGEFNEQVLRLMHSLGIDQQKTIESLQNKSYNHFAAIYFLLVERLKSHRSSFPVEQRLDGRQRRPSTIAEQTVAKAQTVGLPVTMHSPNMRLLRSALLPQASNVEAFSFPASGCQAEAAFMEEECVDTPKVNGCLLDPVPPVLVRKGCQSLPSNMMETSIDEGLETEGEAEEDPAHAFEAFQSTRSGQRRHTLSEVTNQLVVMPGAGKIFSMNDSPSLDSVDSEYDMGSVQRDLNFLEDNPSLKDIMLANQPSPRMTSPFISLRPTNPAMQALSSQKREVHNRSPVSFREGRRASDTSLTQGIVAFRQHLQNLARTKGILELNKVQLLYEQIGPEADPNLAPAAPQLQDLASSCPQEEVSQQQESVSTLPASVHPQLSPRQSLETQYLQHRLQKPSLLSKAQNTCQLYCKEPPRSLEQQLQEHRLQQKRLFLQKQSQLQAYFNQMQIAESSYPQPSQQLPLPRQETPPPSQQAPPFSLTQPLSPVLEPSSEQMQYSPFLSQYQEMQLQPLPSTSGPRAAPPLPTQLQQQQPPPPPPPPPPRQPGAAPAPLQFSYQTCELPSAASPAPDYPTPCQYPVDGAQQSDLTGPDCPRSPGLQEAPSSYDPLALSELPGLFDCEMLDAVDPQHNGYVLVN

As to `CNC(=O)c1cccc(C#Cc2cncnc2Nc2ccc(OCc3cccc(F)c3)c(Cl)c2)c1`, the inhibition in assay [1] is -1.75%; in assay [2] it was 0.69%; in assay [3] it was 2.29%; in assay [4], 0.27%; in [5] it was 1.49%; in [6], 2.11%. For the same compound, the inhibition in assay [7] is 3.26%; in [8], -1.57%; in assay [9], -1.75%; in [10], -0.71%; in [11], 0.61%; in [12], 1.65%. Also, the inhibition was 1.56% in assay [13]; 1.7% in assay [14]; 2.08% in assay [15]; -4.8% in [16]; 0.1% in assay [17]; 1.2% in assay [18]. The inhibition in assay [19] was found to be 1.46%; in [20], 1.23%.

In the case of `c1ccc(COc2ccc(Nc3ncnc4ccc(-c5ccco5)cc34)cc2)cc1`, the inhibition is 1.2% in assay [1]; -0.14% in assay [2]; 0.8% in assay [3]; 0.38% in [4]; 0.36% in assay [5]; 1.4% in [6]. In addition, the inhibition is 7.46% in [7]; -3.82% in assay [8]; 1.35% in assay [9]; -0.27% in assay [10]; 0.67% in assay [11]; -0.63% in assay [12]. Besides, the inhibition is 0.68% in [13]; 0.44% in assay [14]; -0.19% in assay [15]; -0.74% in assay [16]; 0.74% in assay [17]; 0.87% in assay [18]. Also, the inhibition came out at 1.15% in [19] and 1.03% in assay [20].

`CCn1c(-c2nonc2N)nc2ccccc21`: the inhibition in assay [1] was 1.82%; in [2], -0.8%; in assay [3], 10.7%; in assay [4], 0.58%; in assay [5], -0.74%; in assay [6], 7.25%. Further, the inhibition in [7] was 7.65%; in assay [8] it was 9.3%; in assay [9], 1.28%; in assay [10], 3.25%; in assay [11], 3.36%; in assay [12] it was 2.04%. Moreover, the inhibition was 0.61% in assay [13]; 0.97% in assay [14]; -0.93% in assay [15]; 2.92% in assay [16]; 3.37% in assay [17]; 1.61% in assay [18]. The inhibition in assay [19] was 3.25%; in assay [20], 0.92%.

For the compound `CCc1nn2ncccc2c1-c1ccnc(NC2CC2)n1`, the inhibition worked out at 1.22% in assay [1]; 0.67% in [2]; 4.22% in assay [3]; 0.66% in assay [4]; 1.12% in assay [5]; 0.6% in assay [6]. Moreover, the inhibition in [7] stood at 7.84%; in assay [8], 0.42%; in [9], 2.21%; in assay [10] it was 2.11%; in assay [11], 3.02%; in assay [12], 1.98%. The inhibition is 3.93% in [13]; 1.82% in assay [14]; 2.06% in assay [15]; 4.3% in assay [16]; 15.9% in [17]; 1.08% in assay [18]. Further, the inhibition amounted to 2.03% in [19] and 1.32% in assay [20].

`CNC(=O)c1cc(-c2ccc(F)cc2)cc(-c2ccc(S(=O)(=O)N3CCCC3)cc2)c1N`: the inhibition in [1] is 0.43%; in assay [2], -1.52%; in [3], -0.11%; in [4], 0.53%; in [5], 0.97%; in assay [6], 6.18%. In addition, the inhibition in assay [7] was 6.6%; in assay [8], 3.18%; in [9] it was 5.07%; in assay [10] it was 0.38%; in assay [11] it was 1.13%; in assay [12], 2.57%. Besides, the inhibition in [13] was 3.21%; in assay [14], 1.51%; in [15], 1.66%; in [16], 2.27%; in [17], 3.11%; in [18], 2.3%. Further, the inhibition in assay [19] stood at 2.21%; in assay [20], 2.4%.

With `COc1ccc2[nH]c3c4[nH]c5ccc(OC)cc5c4c4c(c3c2c1)C(=O)NC4=O`, the inhibition is 68.3% in [1]; 66.7% in [2]; 82.7% in [3]; 2.48% in assay [4]; 8.8% in [5]; 26.9% in [6]. For the same compound, the inhibition in assay [7] is 77.2%; in assay [8], 56.4%; in assay [9], 78.2%; in [10], 10.9%; in assay [11], 53.9%; in assay [12] it was 3.96%. For the same compound, the inhibition in [13] amounted to 11.6%; in [14], 3.41%; in assay [15], 4.83%; in [16] it was 2.15%; in assay [17] it was 5.69%; in assay [18], 4.82%. Besides, the inhibition in assay [19] is 4.21%; in assay [20], 2.32%.

The values above are taken from ChEMBL document CHEMBL1961873, “Compounds: GSK PKIS; Assays: Nanosyn kinase panel” (2012).
